Screens deposited in PubChem BioAssay by several laboratories.
CYP2C9 inhib: inhibitors of human CYP2C9; P11712; CYP2C9 Supersomes, luciferin-H conversion, luminescence; inhibition, % at 5 µM; 96,000 compounds, 20% hits;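 active means blocking of liver enzyme CYP2C9 beyond about 50% at 5 µM, limit read from the data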
CYP2C19 act: activators of human cytochrome P450 2C19; activation factor at 5 µM; recombinant CYP2C19, luciferin-H EGE luminescence; active compounds read high; 0 = fully inhibited enzyme, 1 = untreated enzyme; 96,000 tested, under 10 active; P33261;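 active means activation factor of at least 2 at 5 µM in the primary screen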;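 further: 0 = wells with 2.5 mM tranylcypromine and 1 = vehicle-only wells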
CYP2C9 act: increases human cytochrome P450 2C9 activity; 96,000 compounds, 1.4% hits; recombinant CYP2C9, luciferin-H conversion, luminescence; active compounds read high; factor 1 = untreated enzyme, 0 = blocked; P11712; activation factor at 5 µM;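 active means activation factor of 2 or more for CYP2C9 at a 5 µM dose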;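 further: 0 = sulfaphenazole-blocked wells and 1 = vehicle-only wells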
Cav3 T inh: human Cav3.2 channel inhibition, primary screen | Cav3.2-expressing cells, Fluo-4 calcium fluorescence FDSS; active compounds read low | B-score at 10 µM | 100,000 compounds, 4% hits | AID 449739;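 active means single-dose well whose peak fluorescence ratio is a statistical outlier from its plate by either plate-standardised score or position-corrected B-score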
CYP2C19 inh: human CYP2C19 inhibition; AID 778; P33261; inhibition, % at 5 µM; CYP2C19 Supersomes, luciferin-H EGE luminescence, 30 min; 96,000 compounds, 21% hits;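 active means CYP2C19 inhibition above a set limit at 5 µM in the primary screen, cut at about 50% in these data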;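 further: plate controls were negative control wells for no effect and 2.5 mM tranylcypromine positive control for full effect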
Starred values were filed as active, the others as inactive; . = not tested or not shown. In the library only some 27% were active in any assay of this set; here they are far more common.

SMILES | CYP2C9 inhib | CYP2C19 act | CYP2C9 act | Cav3 T inh | CYP2C19 inh
O=C(Cn1cc(C(=O)C2CC2)c2ccccc21)NCc1ccc2c(c1)OCO2 | 31.5 | 0.2 | 0.7 | -0.754 | 81.4*
COC(=O)c1ccc(CSc2nc3cc(Cl)ccc3s2)o1 | 10.9 | 0.9 | 0.9 | -0.325 | 5.4
CC(C)C(NC(=O)c1cccs1)C(=O)NC1=NCCS1 (stereo not drawn) | 27.2 | 0.5 | 0.7 | 1.18 | 54.3*
Cc1ccc(C(=O)Nc2cc(C(F)(F)F)ccc2N2CCCCC2)cc1[N+](=O)[O-] | 26.1 | 0.5 | 0.7 | -3.13 | 45.8
COc1ccc2c(c1)[nH]c1c(=O)n(Cc3ccccn3)cnc12 | 51.0* | 0.6 | 0.5 | 0.033 | 44.0
COc1cccc(N2C(=O)C3CCCN3C2c2ccc(Cl)cc2)c1 (stereo not drawn) | 50.1* | 0.3 | 0.5 | -1.01 | 68.8*
c1ccc(-c2noc(-c3ccncc3)n2)nc1 | 25.1 | 0.3 | 0.7 | 0.183 | 67.6*
COc1ccc(Cl)cc1-n1c(C)cc(C=O)c1C | 60.1* | 0.1 | 0.4 | -0.321 | 87.3*
COc1cc(NC(=O)c2cc3sccc3n2C)cc(OC)c1 | 79.9* | 0.1 | 0.2 | -1.88 | 86.0*
CN1CCN(C2=C(Cl)C(=O)N(Cc3ccccc3)C2=O)CC1 | 14.2 | 0.4 | 0.9 | -0.631 | 64.1*
COC(=O)c1nn(-c2ccc(OC)cc2)c(=O)cc1Oc1cccc(Cl)c1 | 0.5 | 0.9 | 1 | -0.187 | 12.3
CCn1c(C(c2ccccc2)c2ccccc2)n[nH]c1=S | 82.4* | 0.6 | 0.2 | -1.04 | 41.4
COc1ccc(C(=O)N(Cc2nc(-c3ccc(C)cc3)no2)C2CCCCC2)cc1OC | 81.2* | 0.2 | 0.2 | -4.04* | 81.5*
CC(=O)NCC(=O)N(C)C(C(=O)Nc1ccc(C(C)C)cc1)c1ccccc1 (stereo not drawn) | 5.6 | 1 | 0.9 | 0.163 | -4.8
CCOC(=O)N1CCN(C(=O)CN2C(=O)COc3ccc(C(C)(C)C)cc32)CC1 | 4.8 | 1.1 | 1 | 0.991 | -5.2
N#CCSc1nnc(COc2ccccc2)n1-c1ccccc1 | . | . | . | 1.92 | .
Cc1cc(C(=O)NNC(=S)NCC2CCCO2)cs1 (stereo not drawn) | -20.7 | 0.5 | 1.2 | 0.269 | 51.5*
Cn1nc(C(F)(F)F)c(/C=N/OC(=O)c2ccccc2Cl)c1SCc1ccccc1Cl | 93.3* | 0.3 | 0.1 | -6.56* | 68.4*
COc1ccc(N(CC(=O)Nc2cccc(SC)c2)S(C)(=O)=O)cc1Cl | 13.0 | 0.4 | 0.9 | -5.91* | 59.0*
Cc1cc2ncn(C(=O)N3CCCCCC3)c2cc1C | . | . | . | 0.871 | .
COc1ccc(N2C(=O)C(Cl)=C(N3CCCC(C)C3)C2=O)cc1 (stereo not drawn) | 84.9* | 0.2 | 0.2 | -3.02 | 83.8*
COc1ccc(C2C(C(=O)Nc3cc(C)on3)c3ccccc3C(=O)N2C)cc1 (stereo not drawn) | 68.8* | 0.8 | 0.3 | -0.00227 | 22.0
Cc1nc2c(-c3ccc(F)cc3)c(C)nn2c(N2CCOCC2)c1C | 34.6 | 0.6 | 0.7 | -0.945 | 44.0
C#CCNC(=O)C1=C[C@@H](C)[C@H](CCCO)[C@@H](OCC)O1 | . | . | . | 1.1 | .
CC(C)C(O)(C#CCN1CCCCC1)c1ccccc1 (stereo not drawn) | 11.3 | 0.3 | 0.9 | 0.597 | 71.5*
SMILES | CYP2C9 inhib | CYP2C19 act | CYP2C9 act | Cav3 T inh | CYP2C19 inh
c1c2c(cc3sc(N4CCOCC4)nc13)OCCO2 | 46.5 | 0.1 | 0.5 | 0.0245 | 87.3*
CCOC(=O)CSC1=C(C#N)C(c2sccc2C)C(C(C)=O)=C(C)N1 (stereo not drawn) | 72.8* | 0.3 | 0.3 | -1.34 | 65.2*
Cc1ccc(NCc2nnc(SCC(=O)Nc3ccccc3)n2CC2CCCO2)c(C)c1 (stereo not drawn) | 48.9 | 0.5 | 0.5 | -4.48* | 52.3*
O=C(Cc1coc2ccc3ccccc3c12)N1CCc2ccccc21 | -56.9 | 1 | 1.6 | -2.02 | 1.0
O/N=C/c1cc(Br)ccc1OCc1ccccc1F | . | . | . | -1.63 | .
CN(C(=O)CSc1nc2ccccc2n1CCc1ccccc1)C1CCS(=O)(=O)C1 (stereo not drawn) | 5.7 | 0.3 | 0.9 | -0.151 | 68.5*
O=C(Nc1ccccc1N1CCOCC1)c1cccs1 | . | . | . | 0.141 | .
NC(=O)C1CCN(c2nc(-c3ccccc3)nc3c2oc2ccccc23)CC1 | 13.9 | 1 | 0.9 | -1.94 | 4.3
Oc1ccc(-c2cccc(-c3ccc(O)cc3)n2)cc1 | 61.3* | 0.7 | 0.4 | -0.525 | 26.9
CCn1c(CNc2ccc(Cl)cc2)nnc1SCc1ccc(C)cc1 | . | . | . | -3.78* | .
O=C(O)CCSc1nc2ccccc2n1CCOc1ccccc1 | 16.7 | 1 | 0.8 | -1.61 | -4.5
NS(=O)(=O)c1ccc(CCNc2ncnc3c2c(-c2ccccc2)cn3-c2ccc(F)cc2)cc1 | 56.9* | 0.8 | 0.4 | 1.42 | 23.1
CS(=O)(=O)N(Cc1cc2ccccc2[nH]c1=O)C1CCCCC1 | 23.0 | 0.8 | 0.8 | . | 20.7
NC(=O)NCC12CC3CC(CC(C3)C1)C2 | -6.2 | 1 | 1.1 | 0.561 | 0.8
CCC1(C)Cc2ccccc2-c2nc3n(c(=O)c21)CCCCC3 (stereo not drawn) | 49.4 | 0.7 | 0.5 | -2.98 | 31.9
Cn1c(=O)c2c(nc(CN3CCN(CCO)CC3)n2Cc2cccc3ccccc23)n(C)c1=O | 34.6 | 0.6 | 0.7 | 0.273 | 41.3
O=C(NCc1ccc(C(F)(F)F)cc1)C1CC(c2ccc(C(F)(F)F)cc2)=NO1 (stereo not drawn) | . | . | . | -2.9 | .
O=C(NCc1ccc2c(c1)OCO2)C1CC(c2ccc(Cl)cc2)=NO1 (stereo not drawn) | -0.2 | 0.7 | 1 | -5.58* | 25.7
COc1ccccc1CNC(=O)c1ccc(S(=O)(=O)N(C)C)cc1 | 32.0 | 0.3 | 0.7 | 0.522 | 72.7*
O=C(CSc1nnc(-c2ccco2)c(-c2ccco2)n1)Nc1ccccc1 | 73.0* | 0.7 | 0.3 | 0.185 | 27.7
COc1ccc2oc(=O)c(-c3nc(C)cs3)cc2c1 | 54.9* | 0.2 | 0.5 | -0.0222 | 76.8*
COc1ccc(OC)c(/C=N/NC(=O)CCCC(=O)Nc2cccc(Br)c2)c1 | 75.4* | 0.7 | 0.2 | -2.09 | 35.0
COc1cc2ccccc2c2c1CCCC2=O | -37.6 | 0.4 | 1.4 | -0.871 | 58.6*
CCOC(=O)Cc1csc(NC(=O)CSc2nncn2C)n1 | . | . | . | -0.521 | .
O=C(CCCCCn1c(=S)[nH]c2cc3c(cc2c1=O)OCO3)N1CCN(C(=O)c2ccco2)CC1 | 64.5* | 0.8 | 0.4 | 0.301 | 17.9
SMILES | CYP2C9 inhib | CYP2C19 act | CYP2C9 act | Cav3 T inh | CYP2C19 inh
CC(OC(=O)C1=COCCO1)C(=O)Nc1ccc(Oc2ccccc2)cc1 (stereo not drawn) | 18.8 | 0.7 | 0.8 | -0.255 | 31.8
COc1cc(NC(=O)c2cccs2)cc(OC)c1 | 21.2 | 0.8 | 0.8 | 1.25 | 22.8
Cc1occc1-c1nnc(SCC(=O)Nc2ccc3c(c2)OCO3)n1CC1CCCO1 (stereo not drawn) | 60.2* | 0.5 | 0.4 | 0.932 | 47.7
Cc1ccc(C(=O)Nc2cccc(C(=O)O)c2)cc1 | 54.5* | 0.1 | 0.5 | 0.0952 | 87.1*
CSc1nc(-c2ccccc2)c(-c2ccccc2)[nH]1 | -13.6 | 1.1 | 1.1 | 1.05 | -14.8
Cc1ccc(NS(=O)(=O)c2cc(C(=O)O)ccc2Cl)c(C)c1 | . | . | . | -0.0652 | .
